# Shown are actives, neighbours in structure and some others; about 12% of the full set was active somewhere.
# Cycloheximide cs – Cycloheximide Counterscreen for Small Molecule Inhibitors of Shiga Toxin | cell reporter, cycloheximide protein synthesis inhibition counterscreen | max response, % | AID 2314, 2010 | 300,000 compounds, 12% hits; in the data active = max response mostly above about 13%, no sharp cut-off; inactive = mostly below about 14%; also: read at 38.3 µM for the half of the compounds with a filed dose; 0% is about no effect
# Sm TGR inh – qHTS Assay for the Inhibitors of Schistosoma Mansoni Peroxiredoxins; Schistosoma mansoni thioredoxin glutathione reductase (TGR), Q962Y6; purified TGR, DTNB reduction, TNB absorbance 405 nm; Potency, µM (titrated, usually from 114 µM), for the others: at the top dose activity change, negative = inhibition, hits mostly inhibitors; 360,000 compounds, 3% hits; AID 485364, 2010; active = well fitted inhibition curve with a large enough effect; inconclusive = small, poorly fitted or top-dose-only effect; inactive = no such curve, though single readings can be large or run the other way; also: potency is read from the fitted curve at half-maximal effect; % is scaled to controls: 0 for no effect and ±100 for the full control effect; nearly all actives have a fitted effect of over 60% in size
#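 First, TGR (20 nM dispensed) and NADPH were mixed with compound. Second, a 15 min room-temperature incubation followed. Third, further NADPH and then DTNB were added to start the reaction. Finally, TNB absorbance was monitored kinetically.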
# FMDV antiviral – High Throughput Screening for Foot and Mouth Disease Virus Antivirals; 410,000 compounds, 1.2% hits; Potency, µM (highest dose often 57.9 µM), for the others: at the highest dose activity change, negative = inhibition, most hits filed as inhibitors; FMDV antiviral cell-based qHTS; AID 1159524, 2015; calls by dose curve; tested in HEK293T cells; also: read-out not given here; potency is read from the fitted curve at half-maximal effect; % is scaled to controls: 0 for no effect and ±100 for the full control effect; nearly all actives have a fitted effect of over 45% in size
# Shiga inhibitor – A qHTS for Small Molecule Inhibitors of Shiga Toxin; 290,000 compounds, 9.2% hits; Vero cells, Shiga toxin protein synthesis inhibition reporter; inhibition, % at 38.7 µM; in the data active = inhibition mostly above about 28%, no sharp cut-off; inactive = mostly below about 43%; also: 0% is about no effect
# Numbers without * were called inactive; ? = inconclusive; · = no result given; + = active, no number; [ ] = remark or other dose.
SMILES,Cycloheximide cs,Sm TGR inh,FMDV antiviral,Shiga inhibitor
Cc1cc(C)c2oc(-c3ccc(Cl)c(NC(=O)c4ccc(C#N)cc4F)c3)nc2c1,48.1*,-23.0%,23.0%,39.2*
CCC(=O)c1ccc(N2CCN(C(=O)c3ccccc3Br)CC2)c(F)c1,-2.3,·,?,-10.8
COc1cc(OC)cc(-c2cc3nc(C)c(CCC(=O)Nc4ccc(F)c(Cl)c4)c(C)n3n2)c1,·,-3.3%,31.6µM*,·
Cc1ccc(CN2CCNC(=O)C2CC(=O)O)cc1 (centres undefined),3.2,35.5µM*,-1.2%,2.0
Cc1ccc(NC(=S)Nc2ccc3[nH]c(=O)[nH]c3c2)cc1,-3.0,-35.6%,?,24.2
N#Cc1nc(COc2ccccc2Cl)oc1NCc1cccnc1,13.5,7.08µM*,-6.9%,38.1*
Oc1ccc(-c2cccc(-c3ccc(O)cc3)n2)cc1,38.9*,2.0%,81.0%,67.2*
CC1(CCc2ccccc2)NC(=O)N(CC(=O)O)C1=O (centres undefined),-4.1,2.9%,-7.3%,-6.5
O=C(N/N=C/c1cc(Br)cs1)c1ccc2c(c1)OCCO2,37.0*,8.4%,-2.6%,67.6*
Cc1nc2c(-c3ccccc3)c(C)nn2c(C)c1CCC(=O)N1CCN(c2ccc(F)cc2)CC1,·,0.9%,-26.1%,·
COC(=O)c1sccc1NC(=O)/C=C/c1ccc(Cl)cc1Cl,-2.4,1.2%,17.5%,-4.7
O=C1C=CC(=O)N1CCCCCCCCCCN1C(=O)C=CC1=O,·,·,20µM*,·
CCOC(=O)C(Cc1ccc(O)cc1)Nc1nc2ccccc2o1 (centres undefined),·,·,-10.8%,·
CN1CCC(N(C)C(=S)NCCc2ccccc2)CC1,15.9,27.6%,12.8%,22.1
CC(C)c1c(C(=O)N2CCN(CCO)CC2)cnn1-c1nccc(-c2cccs2)n1,·,·,-4.8%,·
COc1cc(/C=N/NC(=O)c2cccc(N3CCCC3=O)c2)ccc1O,24.1*,5.9%,14.7%,46.1
COc1cc(NC(=O)c2cccs2)cc(OC)c1,14.9*,-1.5%,6.6%,+
COc1cccc(NC(=O)c2cccc(C(=O)Nc3cccc(OC)c3)n2)c1,4.5,-4.8%,-4.5%,-3.1
COc1ccc(C(=O)NC(=S)N2CCCCC2)cc1,19.4*,-14.2%,41.4%,40.4*
Cc1ccc(-c2noc(-c3cccnc3N(C)Cc3ccc(Cl)cc3)n2)cc1,·,-1.1%,0.8%,·
O=C(/C=C/c1ccc(F)cc1)N1CCN(S(=O)(=O)/C=C/c2ccccc2)CC1,0.5,0.0%,-11.5%,6.8
CSc1nnc(-c2ccccc2)c(-c2ccccc2)n1,0.7,-4.9%,-23.3%,-4.9
Cc1c(NC(=O)/C(C#N)=C/c2ccc(-c3ccc(Cl)cc3)o2)c(=O)n(-c2ccccc2)n1C,5.0,-10.1%,25.1µM*,-5.2
Cc1ccc(CN2CCCn3nc(C(=O)NC(C)C)cc3C2=O)cc1,·,2.5%,11.5%,·
C=C(C)CSc1cc(C)nc2c(-c3ccccc3)c(C)nn12,36.0*,?,-1.0%,34.0
SMILES,Cycloheximide cs,Sm TGR inh,FMDV antiviral,Shiga inhibitor
Cc1ccc(NC(=O)Nc2ccc(Cl)cc2)c(Br)c1,28.2*,6.2%,-3.2%,+
COc1ccc(CCNC(=O)Cc2ccc(Cl)cc2)cc1OC,1.7,-21.0%,55.0%,·
CCC1(C2CCN(C(=O)c3cc(F)ccc3F)CC2)NC(=O)N(CCc2scnc2C)C1=O (centres undefined),·,·,-3.2%,·
CC(=O)Nc1ccc(N2Cc3ccccc3C2)cc1,10.3,12.6µM*,-2.6%,13.4
Cc1nc2ccc(NC(=O)N3CCCCC3)cc2s1,28.1*,-9.8%,56.5%,40.8*
O=C(Cc1cccc(F)c1)Nc1ccc2c(c1)CCC2,17.7*,4.7%,38.5%,76.0*
COc1ccc(NC(=O)C(=S)NC2CCCCC2)cc1,47.1*,7.6%,0.0%,117.6*
CN(C(=O)c1cc2c(=O)n3ccccc3nc2n1C)c1ccccc1,·,-0.2%,36.6%,·
Oc1c(C=NCc2ccc(F)cc2)[nH]c2ccc(Br)c(Cl)c12,-2.4,31.6µM*,·,-7.3
Cc1cc(C(=O)C(=O)O)c(C)n1-c1ccc(Cl)cc1,-2.7,4.6%,0.0%,-8.0
COc1cccc(C(c2sc3nc(-c4ccco4)nn3c2O)N2CCC(C)CC2)c1 (centres undefined),·,0.0%,25.6%,·
Cc1cc(C)c(S(=O)(=O)NCCc2cc3cc(C)c(C)cc3[nH]c2=O)c(C)c1,·,-1.1%,-3.7%,·
CN1CCN(C(=O)c2cc3c(=O)n4ccccc4nc3s2)CC1,11.8*,-4.3%,35.8%,48.7*
CCn1c(SCC(=O)c2ccccc2)nnc1-c1cccs1,66.2*,1.1%,30.5%,77.2*
O=C1N=c2ccccc2=C1c1sc(=S)n(NC(=O)c2cccc(O)c2)c1O,-1.2,-23.6%,-27.0%,-21.5
CC1=CC(C)(C)N=C(Nc2ccc(C)cc2)S1,50.4*,-24.4%[11.4 µM],·,44.5
Nc1ccccc1SCC1CSc2nc3ccccc3c(=O)n21 (centres undefined),-1.6,-2.2%,-10.8%,-14.7
Clc1ccc(OCc2nc(-c3ccncc3)no2)c(Br)c1,40.3*,-8.6%,3.2%,71.1*
Cn1cnnc1SCC(=O)Nc1ccccc1,2.1,-0.5%,-0.3%,0.9
COc1cc2c(cc1NC(=O)COc1cc(C)ccc1C)oc1ccccc12,·,2.8%,-25.8%,·
Cn1c2c(c(=O)n(C)c1=O)C(c1cccc(O)c1)CC(=O)N2 (centres undefined),·,4.2%,6.2%,·
COc1ccc(S(=O)(=O)N(CCO)c2ccccc2CN(C)C/C=C/c2ccc(Cl)cc2)cc1,·,·,-21.0%,·
CC(C)CC(=O)c1c[nH]c(C(=O)O)c1,-1.8,-0.2%,-9.0%,17.6
Cc1ccc(N2CCN(C(=O)c3c4c(nc5ccccc35)C(=O)N(C3CCCCC3)C4)CC2)c(C)c1,·,-0.5%,-26.1%,·
CCOC(=O)c1cc2c(=O)n3ccccc3nc2n(Cc2ccco2)c1=NC(=O)c1ccc(OC)cc1OC,-1.9,31.6µM*,21.3%,-13.2
SMILES,Cycloheximide cs,Sm TGR inh,FMDV antiviral,Shiga inhibitor
C=CCNCCOCCOc1ccccc1-c1ccccc1,19.8*,-11.5%,-7.5%,96.9*
COc1ccc(-c2nn(-c3cccc(F)c3)c3c2cnc2cc(OC)c(OC)cc23)cc1,·,-0.2%,-1.9%,·
CCn1nc(C)cc1C(=O)NC1CCCc2c1cnn2-c1ccc(C)c(C)c1 (centres undefined),4.5,3.2%,10µM*,-25.9
O=C1CCC(=O)N1CCCCCc1nc(-c2ccccc2)no1,40.9*,2.3%,-5.2%,64.5
O=C(N[C@@H]1c2ccccc2C2(CCN(C(=O)c3cc4ccccc4oc3=O)CC2)[C@H]1O)c1cccnc1,·,·,-3.5%,·
CCOC(=O)c1ccccc1OC(=O)CS(=O)c1ccccc1[N+](=O)[O-] (centres undefined),-2.8,·,1.1%,13.3
CCc1c(-c2ccccc2)nc2ccccc2c1C(=O)NCc1ccc(C)cc1,·,-0.4%,-26.5%,·
Cc1cc(C)c2c(CC(=O)N(Cc3ccccc3)C3CCS(=O)(=O)C3)coc2c1 (centres undefined),·,3.3%,-19.8%,·
CCOC(=O)N1CCN(CC(O)COc2ccccc2[N+](=O)[O-])CC1 (centres undefined),11.4*,8.5%,4.7%,18.3

# Screens as filed in PubChem.
